Results from the supplement of paper PMC9925115.
± gives the uncertainty stated by the source.

Each compound was assayed on FLX1 (assay: cell viability z-score within plate (CellTiter-Glo), mean of 3 biological replicates; higher = higher viability relative to plate (less growth inhibition)). Conditions: 2 µM; time (hr): 120.
Description: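 FLX1 fibrolamellar carcinoma cells (DNAJB1-PRKACA fusion), 600 cells/well in 384-well plates, treated with a Selleck kinase inhibitor library (L1200) at 2 uM for 5 days (120 hr); viability by CellTiter-Glo. A z-score was computed within each plate and averaged over three biological replicates.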

SMILES | cell viability z-score within plate
CC(C)(C)c1cc(C=C(C#N)C#N)cc(Br)c1O | -0.784 ± 0.7
CC(C)(C)c1cc(C=C(C#N)C#N)cc(C(C)(C)C)c1O [Tyrphostin 9] | 0.448 ± 0.24
Cn1cc(C2=C(c3cn(C4CCN(Cc5ccccn5)CC4)c4ccccc34)C(=O)NC2=O)c2ccccc21 | -2.47 ± 0.57
Cc1ccccc1-n1c(Cn2ncc3c(N)ncnc32)nc2cccc(C)c2c1=O | 0.16 ± 0.68
O=c1[nH]c2ccc(Cl)cc2c(N[C@@H]2CN3CCC2CC3)c1-c1nc2ccccc2[nH]1 | 0.562 ± 0.43
CCN1CCN(C(=O)Cc2ccc(Nc3ncc(F)c(Nc4ccc(C(=O)Nc5ccccc5Cl)cc4)n3)cc2)CC1 [Aurora A Inhibitor I] | -0.367 ± 0.29
